Data taken from PubChem BioAssay (EPA / NIEHS).
A structure can be active in one record and inactive in another. Active and inactive are the calls of the source. The calls were made as follows: active = hit-call score of the fitted dose curve at least 0.9, where 1 is the maximum; inactive = score below 0.9.

read-out: Interleukin 17A (IL17A), IL17A (gene 3605); assay: BSK_BT_xIL17A: BioMAP Diversity Plus: BT Assay for Interleukin 17A (IL17A) Biomarker Activity (AID 2284229); settings: primary human B cells with PBMC
Procedure: BSK_BT is a cell-based, multiplexed-readout assay that uses B cell and peripheral blood mononuclear cells, a human vascular primary cell co-culture, with measurements taken at 24 hours after chemical dosing in a microplate: 96-well plate.BSK_BT_xIL17A is an assay component measured in the BSK_BT assay. It measures secreted IL-17A related to regulation of gene expression using LumineX xMAP technology.Data from the assay component BSK_BT_xIL17A was analyzed at the endpoint, BSK_BT_xIL17A, in the positive analysis fitting direction relative to DMSO as the negative control and baseline of activity. Using a type of cytokine quantitation reporter, gain or loss-of-signal activity can be used to understand protein changes. To generalize the intended target to other relatable targets, this assay endpoint is annotated to the 'cytokine' intended target family, where the subfamily is 'interleukins'.
The levels of cell surface (or secreted, indicated by the prefix "s") biomarker endpoints were measured by ELISA. Overt cytotoxicity to cells in confluent adherent cultures (all systems other than the BT system) was assessed by measuring total protein levels using sulforhodamine B (SRB) staining in parallel cultures at the time of biomarker measurements, indicated as SRB endpoints. For proliferation assays for adherent cell types, individual cell types are cultured at sub-confluence and relative cell numbers quantified by SRB staining at time points optimized for each system (48 h: 3C and CASM3C systems; 72 h: BT and HDF3CGF systems; 96 h: SAg system). SRB was performed by staining cells with 0.1% SRB after fixation with 10% TCA and reading wells at 560 nm.Viability and proliferation of PBMC (T cells) was quantified by Alamar Blue reduction for the SAg and BT systems. For PBMC viability (referred to as PBMC Cytotoxicity within the assay endpoint names), cells were plated (75,000/well in a 96-well plate) and then chemical samples added for 1 h before addition of activators, SEB and TSST-1 (20 ng/mL final concentration each). Cells were incubated for 90 h. Then, Alamar Blue (20 uL/well) (Invitrogen, Cat DAL1100) was added for 6 h, and the plates were read with a fluorescence microplate reader at 546/580 nm (excitation/emission). For PBMC proliferation, cells were plated and activated as above but incubated for only 16 h prior to addition of Alamar Blue. Plates were read after 6 h.

| SMILES | outcome | AC50 |
| --- | --- | --- |
| Cc1cc(Cl)ccc1OC(C)C(=O)O (stereo not given) | inactive | – |
| Oc1cccc(-c2ccccc2)c1 | inactive | – |
| Cc1ccc2nc3sc(=O)sc3nc2c1 | inactive | – |
| CCOC(=O)CC(=O)CCl | – | 10.5 µM (active) |
| CC(C)(COCC1CO1)COCC1CO1 (stereo not given) | inactive | – |
| Nc1ccc(N)cc1 | inactive | – |
| OC(Cc1ccccc1Cl)(Cn1[nH]cnc1=S)C1(Cl)CC1 (stereo not given) | inactive | – |
| CCOC(=O)C(SP(=S)(OC)OC)c1ccccc1 (stereo not given) | inactive | – |
| O=[N+]([O-])c1ccc(Nc2ccccc2)cc1 | inactive | – |
| Cc1c([N+](=O)[O-])c(C)c([N+](=O)[O-])c(C(C)(C)C)c1[N+](=O)[O-] | inactive | – |
| CCC(C)(C#N)N=NC(C)(C#N)CC (stereo not given) | inactive | – |
| Cc1cc(C(C)(C)c2ccc(O)c(C)c2)ccc1O | inactive | – |
| Nc1c(Oc2ccccc2)cc(O)c2c1C(=O)c1ccccc1C2=O | inactive | – |
| CCCCN(CCCC)C(=S)[S-].CCCCN(CCCC)C(=S)[S-].[Ni+2] | inactive | – |
| CCOP(=S)(OCC)OP(=S)(OCC)OCC | inactive | – |
| C[C@]12CC[C@@H](O)C[C@@H]1CC[C@@H]1[C@@H]2CC[C@]2(C)C(=O)CC[C@@H]12 | inactive | – |
| COCC(=O)N(c1c(C)cccc1C)[C@H](C)C(=O)OC | inactive | – |
| CCN(CC)C(=O)C(Cl)=C(C)OP(=O)(OC)OC | inactive | – |
| OC(Cc1ccccc1Cl)(Cn1cncn1)C1(Cl)CC1 (stereo not given) | inactive | – |
| CC1(C)[C@H](C(=O)O[C@H](C#N)c2cccc(Oc3ccccc3)c2)[C@@H]1/C=C(\Cl)C(F)(F)F | inactive | 17.1 µM (active) |

| SMILES | outcome | AC50 |
| --- | --- | --- |
| CC(C=O)Cc1ccc2c(c1)OCO2 (stereo not given) | inactive | – |
| O=c1oc2ccccc2c(O)c1C(CC(O)c1ccc(-c2ccc(Br)cc2)cc1)c1ccccc1 (stereo not given) | inactive | – |
| Cc1ccccc1OP(=O)(Oc1ccccc1C)Oc1ccccc1C | – | 24.7 µM (active) |
| Oc1ccc(Cc2ccc(O)cc2)cc1 | inactive | – |
| CCOP(=O)(OCC)SCCSCC | inactive | – |
| Cc1cc(Cl)ccc1N | inactive | – |
| Cc1ccccc1OP(=O)(Oc1ccccc1)Oc1ccccc1 | inactive | – |
| CC(C)(C)c1cc([N+](=O)[O-])cc(C(C)(C)C)c1O | – | 13.4 µM (active) |
| Cc1cccc(OP(=O)(Oc2cccc(C)c2)Oc2cccc(C)c2)c1 | inactive | – |
| CCOC(=O)CCN(SN(C)C(=O)Oc1cccc2c1OC(C)(C)C2)C(C)C | – | 26.5 µM (active) |
| CC(C)N(C(=O)CCl)c1ccccc1 | – | 5.91 µM (active) |
| CCOP(=O)(OCC)OC(=CCl)c1ccc(Cl)cc1Cl | inactive | – |
| NC(=O)CCl | inactive | – |
| CCCCCCCCCCCCN(C)C | inactive | – |
| O=S(=O)(c1ccc(Cl)cc1)c1cc(Cl)c(Cl)cc1Cl | inactive | – |
| O=C1C=CC(=O)c2ccccc21 | – | 0.482 µM (active) |
| O=C(O)COc1cc(Cl)c(Cl)cc1Cl | inactive | – |
| O=S(=O)(C(Cl)(Cl)Cl)C(Cl)(Cl)Cl | – | 3.08 µM (active) |
| C=CC(Cl)CCl (stereo not given) | inactive | – |
